Laboratory results reported in the supplement of paper PMC11732987, “Enantioselective OTUD7B fragment discovery through chemoproteomics screening and high-throughput optimisation” (Communications Chemistry, 2025).

Columns and labels:
Assay in all cases: log2 ratio of Biotin-Ahx-Ub-VS probe labelling (fragment/DMSO); higher = less target engagement (more negative = stronger competition), active = hit call of the paper (q ≤ 0.05, log2 ratio ≤ -1)
Conditions in all cases: compound concentration: 200 uM; treatment time: 3 h
[1] = biological target: T1, USP19 (UniProt O94966)
T1 sequence (whole entry): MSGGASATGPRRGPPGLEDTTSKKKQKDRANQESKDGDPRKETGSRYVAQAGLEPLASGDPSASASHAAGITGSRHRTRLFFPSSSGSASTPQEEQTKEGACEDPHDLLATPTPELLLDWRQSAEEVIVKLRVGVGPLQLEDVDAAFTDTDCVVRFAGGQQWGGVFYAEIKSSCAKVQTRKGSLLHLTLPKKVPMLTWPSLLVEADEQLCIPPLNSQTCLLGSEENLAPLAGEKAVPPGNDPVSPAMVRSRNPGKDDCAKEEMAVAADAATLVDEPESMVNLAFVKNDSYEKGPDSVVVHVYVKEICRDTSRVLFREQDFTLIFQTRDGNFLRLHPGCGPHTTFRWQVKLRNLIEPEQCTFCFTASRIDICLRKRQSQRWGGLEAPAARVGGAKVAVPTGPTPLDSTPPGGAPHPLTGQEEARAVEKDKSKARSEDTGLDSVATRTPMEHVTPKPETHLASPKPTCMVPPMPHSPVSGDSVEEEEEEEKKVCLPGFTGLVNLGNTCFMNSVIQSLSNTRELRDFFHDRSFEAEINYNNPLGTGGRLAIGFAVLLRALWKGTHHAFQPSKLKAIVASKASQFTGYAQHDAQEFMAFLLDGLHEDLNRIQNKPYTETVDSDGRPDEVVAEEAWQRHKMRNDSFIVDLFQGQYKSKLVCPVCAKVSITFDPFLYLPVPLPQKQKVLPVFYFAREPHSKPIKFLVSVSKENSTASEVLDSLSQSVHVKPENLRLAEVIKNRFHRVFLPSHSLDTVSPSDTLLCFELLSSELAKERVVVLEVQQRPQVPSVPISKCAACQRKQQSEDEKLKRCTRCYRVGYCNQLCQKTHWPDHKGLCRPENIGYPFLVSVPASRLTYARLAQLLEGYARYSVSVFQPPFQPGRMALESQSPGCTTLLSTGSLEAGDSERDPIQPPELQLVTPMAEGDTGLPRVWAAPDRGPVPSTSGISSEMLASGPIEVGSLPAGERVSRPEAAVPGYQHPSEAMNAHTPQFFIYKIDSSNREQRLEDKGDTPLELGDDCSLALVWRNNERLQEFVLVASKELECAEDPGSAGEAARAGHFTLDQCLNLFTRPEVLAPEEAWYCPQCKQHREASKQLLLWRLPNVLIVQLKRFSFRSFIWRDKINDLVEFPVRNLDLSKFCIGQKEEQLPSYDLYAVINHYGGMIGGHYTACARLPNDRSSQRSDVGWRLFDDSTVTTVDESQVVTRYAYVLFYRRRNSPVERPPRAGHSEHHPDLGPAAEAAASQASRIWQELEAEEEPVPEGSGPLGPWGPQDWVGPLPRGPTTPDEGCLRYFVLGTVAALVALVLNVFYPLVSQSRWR
Outline: (§1)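 Average log2 ratios of fragment over vehicle were obtained by unpaired t-test from global-median-normalised Spectronaut label-free quantities. Proteins with ≥2 unique peptides were included. HEK293T lysate (495 µg per sample) was treated in triplicate with fragment at 200 µM or vehicle for 3 h, then with Biotin-Ahx-Ub-VS at 0.5 µM final for 1 h, and labelled DUBs were NeutrAvidin-enriched and run by diaPASEF LC-MS/MS.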

[2] = biological target: T2, USP22 (UniProt Q9UPT9)
T2 sequence (whole entry): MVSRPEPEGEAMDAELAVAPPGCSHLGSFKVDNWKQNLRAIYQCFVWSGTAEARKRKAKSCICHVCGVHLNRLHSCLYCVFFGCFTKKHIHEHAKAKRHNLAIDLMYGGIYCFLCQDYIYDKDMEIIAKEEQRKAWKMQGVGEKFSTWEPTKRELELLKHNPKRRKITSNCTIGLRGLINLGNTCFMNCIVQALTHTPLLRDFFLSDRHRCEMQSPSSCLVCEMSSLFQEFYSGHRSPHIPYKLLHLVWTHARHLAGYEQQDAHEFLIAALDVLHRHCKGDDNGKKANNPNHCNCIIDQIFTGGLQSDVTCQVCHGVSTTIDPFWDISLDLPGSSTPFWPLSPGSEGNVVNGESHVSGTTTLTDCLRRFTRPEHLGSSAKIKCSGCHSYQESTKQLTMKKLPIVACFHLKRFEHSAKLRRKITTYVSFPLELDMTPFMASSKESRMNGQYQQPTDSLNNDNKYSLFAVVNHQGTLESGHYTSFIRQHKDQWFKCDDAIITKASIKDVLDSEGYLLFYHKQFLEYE
Outline: as §1

[3] = biological target: USP24 (UniProt Q9UPU5)
Outline: as §1

[4] = biological target: T3, USP25 (UniProt Q9UHP3)
T3 sequence (whole entry): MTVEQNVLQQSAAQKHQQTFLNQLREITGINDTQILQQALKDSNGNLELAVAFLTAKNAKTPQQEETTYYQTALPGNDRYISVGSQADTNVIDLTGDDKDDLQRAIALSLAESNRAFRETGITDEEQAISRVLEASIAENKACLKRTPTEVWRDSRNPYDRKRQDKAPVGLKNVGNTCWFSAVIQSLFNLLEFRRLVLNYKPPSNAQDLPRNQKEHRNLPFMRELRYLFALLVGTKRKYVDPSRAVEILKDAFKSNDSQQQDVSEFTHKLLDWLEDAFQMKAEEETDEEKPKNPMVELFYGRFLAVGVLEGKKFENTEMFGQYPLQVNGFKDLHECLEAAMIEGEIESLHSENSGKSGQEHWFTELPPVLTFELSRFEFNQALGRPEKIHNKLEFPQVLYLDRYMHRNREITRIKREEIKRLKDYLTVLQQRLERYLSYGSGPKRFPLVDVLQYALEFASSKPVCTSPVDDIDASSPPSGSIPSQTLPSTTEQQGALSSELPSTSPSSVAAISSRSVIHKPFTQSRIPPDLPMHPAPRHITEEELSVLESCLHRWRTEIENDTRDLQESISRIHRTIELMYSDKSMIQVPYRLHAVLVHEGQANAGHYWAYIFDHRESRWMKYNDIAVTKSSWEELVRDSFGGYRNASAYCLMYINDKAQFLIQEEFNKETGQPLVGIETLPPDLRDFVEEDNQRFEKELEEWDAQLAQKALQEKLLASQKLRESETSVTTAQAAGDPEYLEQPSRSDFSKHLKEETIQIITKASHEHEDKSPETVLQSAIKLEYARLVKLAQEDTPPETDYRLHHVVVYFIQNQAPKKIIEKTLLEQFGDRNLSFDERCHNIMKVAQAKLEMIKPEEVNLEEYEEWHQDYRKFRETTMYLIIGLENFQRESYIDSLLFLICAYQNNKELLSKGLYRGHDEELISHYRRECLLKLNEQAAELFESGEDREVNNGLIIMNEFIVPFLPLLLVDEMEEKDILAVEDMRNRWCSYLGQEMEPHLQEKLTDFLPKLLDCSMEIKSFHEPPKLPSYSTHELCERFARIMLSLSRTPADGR
Outline: as §1

[5] = biological target: T4, USP28 (UniProt Q96RU2)
T4 sequence (whole entry): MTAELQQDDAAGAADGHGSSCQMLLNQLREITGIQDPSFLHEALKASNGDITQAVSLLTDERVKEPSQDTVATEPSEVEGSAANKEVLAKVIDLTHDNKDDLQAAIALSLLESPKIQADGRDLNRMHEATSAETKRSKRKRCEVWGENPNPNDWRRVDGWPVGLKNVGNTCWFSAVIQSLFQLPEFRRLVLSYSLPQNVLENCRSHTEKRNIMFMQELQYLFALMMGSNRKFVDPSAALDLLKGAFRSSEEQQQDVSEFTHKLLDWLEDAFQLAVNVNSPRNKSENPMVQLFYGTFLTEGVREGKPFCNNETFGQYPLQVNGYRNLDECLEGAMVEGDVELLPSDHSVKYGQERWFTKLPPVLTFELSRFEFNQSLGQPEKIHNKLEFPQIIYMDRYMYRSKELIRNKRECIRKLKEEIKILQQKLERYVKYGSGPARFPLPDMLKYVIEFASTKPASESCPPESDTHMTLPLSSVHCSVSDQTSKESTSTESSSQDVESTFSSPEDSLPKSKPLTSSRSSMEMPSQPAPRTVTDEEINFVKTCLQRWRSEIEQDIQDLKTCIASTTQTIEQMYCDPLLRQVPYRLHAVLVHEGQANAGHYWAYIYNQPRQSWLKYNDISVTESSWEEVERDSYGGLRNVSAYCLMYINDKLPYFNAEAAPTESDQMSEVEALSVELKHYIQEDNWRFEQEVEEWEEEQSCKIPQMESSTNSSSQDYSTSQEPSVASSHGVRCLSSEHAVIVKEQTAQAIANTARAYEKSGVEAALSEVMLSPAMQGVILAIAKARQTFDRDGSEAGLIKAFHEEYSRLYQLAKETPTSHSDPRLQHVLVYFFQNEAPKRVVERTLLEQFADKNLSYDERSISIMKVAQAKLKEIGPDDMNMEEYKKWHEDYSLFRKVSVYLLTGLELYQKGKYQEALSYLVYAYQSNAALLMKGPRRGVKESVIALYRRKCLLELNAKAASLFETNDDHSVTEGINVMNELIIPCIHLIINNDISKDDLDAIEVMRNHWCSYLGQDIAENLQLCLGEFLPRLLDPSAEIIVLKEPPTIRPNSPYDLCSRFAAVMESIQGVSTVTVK
Outline: as §1

Measured: log2 ratio of Biotin-Ahx-Ub-VS probe labelling

USP24, sequence (Q9UPU5 whole entry): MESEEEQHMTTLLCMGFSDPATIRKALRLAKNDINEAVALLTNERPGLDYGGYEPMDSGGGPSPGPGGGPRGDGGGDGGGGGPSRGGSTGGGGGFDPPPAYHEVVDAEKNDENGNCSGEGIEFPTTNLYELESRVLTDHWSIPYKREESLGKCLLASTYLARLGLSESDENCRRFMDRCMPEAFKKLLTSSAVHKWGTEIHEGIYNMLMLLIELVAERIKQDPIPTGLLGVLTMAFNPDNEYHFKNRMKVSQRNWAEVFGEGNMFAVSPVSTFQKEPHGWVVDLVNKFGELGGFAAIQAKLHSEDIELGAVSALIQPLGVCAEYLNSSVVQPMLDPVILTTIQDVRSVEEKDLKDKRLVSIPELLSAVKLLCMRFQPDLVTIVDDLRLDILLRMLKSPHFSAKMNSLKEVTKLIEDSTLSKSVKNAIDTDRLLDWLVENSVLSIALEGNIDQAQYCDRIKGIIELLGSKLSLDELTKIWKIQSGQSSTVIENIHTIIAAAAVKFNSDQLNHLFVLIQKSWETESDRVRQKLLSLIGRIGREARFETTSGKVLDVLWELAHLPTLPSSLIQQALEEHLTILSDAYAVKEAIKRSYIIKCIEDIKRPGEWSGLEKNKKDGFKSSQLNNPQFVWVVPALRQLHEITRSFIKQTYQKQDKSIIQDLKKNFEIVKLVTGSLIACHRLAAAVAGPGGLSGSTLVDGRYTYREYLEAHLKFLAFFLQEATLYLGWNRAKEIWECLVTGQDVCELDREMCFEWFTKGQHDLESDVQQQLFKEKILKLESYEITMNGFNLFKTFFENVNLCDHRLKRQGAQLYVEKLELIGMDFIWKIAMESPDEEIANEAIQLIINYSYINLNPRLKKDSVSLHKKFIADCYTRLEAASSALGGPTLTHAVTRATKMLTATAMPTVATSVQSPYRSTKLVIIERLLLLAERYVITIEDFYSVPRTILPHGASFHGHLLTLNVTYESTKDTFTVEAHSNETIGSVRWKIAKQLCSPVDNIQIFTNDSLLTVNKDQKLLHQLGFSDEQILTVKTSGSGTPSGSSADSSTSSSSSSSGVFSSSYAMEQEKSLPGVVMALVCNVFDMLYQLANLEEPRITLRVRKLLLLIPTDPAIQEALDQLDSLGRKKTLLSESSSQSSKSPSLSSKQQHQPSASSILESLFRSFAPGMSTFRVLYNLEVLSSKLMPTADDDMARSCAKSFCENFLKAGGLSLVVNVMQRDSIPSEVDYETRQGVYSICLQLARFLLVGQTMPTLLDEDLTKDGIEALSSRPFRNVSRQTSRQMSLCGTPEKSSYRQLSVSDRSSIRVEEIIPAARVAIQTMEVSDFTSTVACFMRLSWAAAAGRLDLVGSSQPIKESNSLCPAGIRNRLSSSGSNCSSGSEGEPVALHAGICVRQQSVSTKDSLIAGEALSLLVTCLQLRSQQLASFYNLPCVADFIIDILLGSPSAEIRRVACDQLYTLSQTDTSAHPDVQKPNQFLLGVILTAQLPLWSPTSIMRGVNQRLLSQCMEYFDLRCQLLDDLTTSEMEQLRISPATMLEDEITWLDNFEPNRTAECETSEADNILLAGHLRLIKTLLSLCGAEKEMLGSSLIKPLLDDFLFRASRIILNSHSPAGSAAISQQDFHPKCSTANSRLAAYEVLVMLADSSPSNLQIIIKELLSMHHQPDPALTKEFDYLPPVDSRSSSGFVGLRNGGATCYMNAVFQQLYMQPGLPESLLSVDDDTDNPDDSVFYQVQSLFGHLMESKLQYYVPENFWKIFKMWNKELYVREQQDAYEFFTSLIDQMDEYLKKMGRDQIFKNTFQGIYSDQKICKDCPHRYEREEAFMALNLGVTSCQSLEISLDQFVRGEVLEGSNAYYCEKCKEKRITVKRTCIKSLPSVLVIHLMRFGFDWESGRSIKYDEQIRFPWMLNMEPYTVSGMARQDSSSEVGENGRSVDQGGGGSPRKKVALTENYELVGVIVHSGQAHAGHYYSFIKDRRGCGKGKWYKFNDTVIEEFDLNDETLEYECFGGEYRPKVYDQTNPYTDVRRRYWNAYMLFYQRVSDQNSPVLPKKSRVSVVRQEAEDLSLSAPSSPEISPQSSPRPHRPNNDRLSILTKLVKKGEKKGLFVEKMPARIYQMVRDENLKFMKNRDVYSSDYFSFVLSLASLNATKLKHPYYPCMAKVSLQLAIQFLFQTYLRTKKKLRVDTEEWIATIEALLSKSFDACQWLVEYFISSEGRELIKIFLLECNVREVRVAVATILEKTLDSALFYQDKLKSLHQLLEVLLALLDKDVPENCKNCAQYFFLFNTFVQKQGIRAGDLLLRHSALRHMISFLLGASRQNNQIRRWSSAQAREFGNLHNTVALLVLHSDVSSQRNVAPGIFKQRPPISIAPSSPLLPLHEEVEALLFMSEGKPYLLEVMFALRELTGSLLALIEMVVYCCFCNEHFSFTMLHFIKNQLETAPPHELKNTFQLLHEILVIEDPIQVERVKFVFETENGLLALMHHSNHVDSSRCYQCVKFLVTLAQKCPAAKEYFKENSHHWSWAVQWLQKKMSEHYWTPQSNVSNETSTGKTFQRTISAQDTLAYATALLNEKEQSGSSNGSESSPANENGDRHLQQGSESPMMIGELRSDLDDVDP

CC(C)n1nccc1NC(=O)CCl
inactive: [1] -0.0967 | [2] 0.134 | [3] -0.207 | [4] -0.514 | [5] -0.651
